# Measurements published in PubChem BioAssay.
# Experiment: compound enhancement of TRAIL-induced cell killing – NB7 cells plus caspase-8, luminescence, panel, dose response (AID 652002)
# Settings: NB7 neuroblastoma +caspase-8, no TRAIL, compound-alone cytotoxicity counter-screen, luminescence viability, NB7+Caspase-8, run 2; at 12.5 µM (top of the series) unless noted
row,Structure (SMILES),"activity, % sensitization [%]"
1,COC(=O)c1ccc(/C=C/c2nc3ccccc3c(=O)[nH]2)cc1,-17.7
2,CCOc1ccc(-c2cc(C(=O)N3CCC(C)CC3)c3ccccc3n2)cc1,-9.62
3,CCOc1ccc(NC(=O)Nc2cccs2)cc1,47.8
4,CCCCCCCn1c2c(c(=N)c3ccccc31)CCC2,28
5,CN(C(=O)COC(=O)c1cnc(Cl)c(Cl)c1)C1CCCCC1,13.1
6,COC(=O)c1ccc(/C=C(\C#N)c2ccccn2)cc1,-11
7,Cc1cc2nc(-c3ccc(SCC(=O)Nc4nccs4)nc3)[nH]c2cc1C,0.327
8,C(=C\c1ccco1)/c1nc2ccccc2[nH]1,-0.982
9,Cc1nc2cc(NC(=O)Nc3cccc([N+](=O)[O-])c3)ccc2n1C,3.35
10,O=C(ONC1=NCCCCC1)c1ccc(Cl)cc1,44.2
11,O=C(NC(=O)c1ccccc1)Nc1ccccc1,-8.56
12,O=C(N/N=C/c1cccc(OC(=O)c2ccco2)c1)c1ccc(F)cc1,40.8
13,CN(C)CCCN(C(=O)c1ccc(S(=O)(=O)N2CCCc3ccccc32)cc1)c1nc2ccc(F)cc2s1,17.9
14,O=c1[nH]c(=S)[nH]c2c1C(c1ccc(Cl)c(Cl)c1)OC(CCc1ccccc1)C2 (stereo not given),14
15,O=C(NNC(=O)c1cc(OCC(F)(F)F)ccc1OCC(F)(F)F)c1ccc(Cl)c(Cl)c1,0.592
16,Nc1ccccc1C(=O)NN=Cc1cccc([N+](=O)[O-])c1,35.3
17,Cc1ccn2cc(C(=O)Nc3ccc4c(c3)OCCO4)nc2c1,50.7
18,Cn1nnc(NC(=O)c2ccc(C(C)(C)C)cc2)n1,39.7
19,CCCCC1CCC(C(=O)N(CCC(C)C)c2c(N)n(CCCC)c(=O)[nH]c2=O)CC1 (stereo not given),-5.58
20,COc1ccc(OCC(=O)N/N=C/C=C/c2ccccc2)cc1,41.1

row,Structure (SMILES),"activity, % sensitization [%]"
1,CCOC(=O)C(=C1Nc2ccccc2N1)n1c(-c2cccnc2)nc2ccccc21,41.7
2,O=C(Oc1c(CN2CCOCC2)cc(Cl)c2cccnc12)c1cccs1,-4.1
3,COc1ccc(-c2cc(C(=O)N/N=C/c3cccnc3)c3ccccc3n2)cc1,40.4
4,COc1ccc(-c2nc(-c3ccc(NC(=O)c4ccncc4)cc3)no2)cc1OC,-14.5
5,CC1(C)N=C(N)N=C(N)N1c1ccc(CCCCc2ccccc2)cc1,66.9
6,C=Cc1ccc(Cn2c(C)c(C(=O)NCc3cccc(C(F)(F)F)c3)sc2=O)cc1,6.45
7,Cc1nc2cc(NC(=O)c3ccco3)ccc2n1C,21.3
8,CCOc1ccc2nc(NC(=O)c3cccc(-c4cc5ccccc5oc4=O)c3)sc2c1,-25.4
9,CCSc1ccc(-c2ccc(C)cc2)nn1,35.8
10,COc1ccc(NS(=O)(=O)c2cccc(C(=O)N/N=C/c3c(F)c(F)c(F)c(F)c3F)c2)cc1,41.3
11,CC(C)C(=O)Nc1ccc(NC(=O)c2ccccn2)cn1,37.8
12,Cc1ccc(-n2nnc(-c3cccnc3Cl)n2)cc1,-10.2
13,O=C(Nc1ccc(C(=O)O)cc1)/C(=C\C=C\c1ccccc1)NC(=O)c1ccccc1Cl,45.9
14,O=C(Nc1ccc2ccccc2c1)c1ccc(Cl)cc1,-8.49
15,CCN(CC)c1ccc(NC(=O)Nc2ccccc2)cc1,31.2
16,Cc1nn(-c2ccccc2)c2nc(N)c(C#N)c(-c3ccc(F)cc3)c12,37.2
17,Cc1nc(Cl)c2oc3ccccc3c2n1,-8.16
18,O=C1Cc2c(-c3ccccc3)cc(-c3cccc(Cl)c3)nc2-c2ccccc2N1,-20.4
19,O=C(NC1=NCCS1)c1cc2ccccc2o1,39.6
20,Cc1cccc(CC(=O)Nc2cc(C)c3c(=O)oc4ccccc4c3n2)c1,0.373
